For this assay, the system named is Drosophila S2 cl14 SmoIP sensor cells. Description: normalized SmoIP GFP fluorescence (untreated unstimulated = 0%, untreated Hh-stimulated = 100%); higher = more Smo activation sensor fluorescence. The following applies: compound concentration: 2 uM, 24 h.
[1] abbreviates: stimulation: Hh conditioned medium (+Hh).
Where [2] appears, read: stimulation: mock conditioned medium (-Hh).

Counter-ions that a name gives are not always drawn.
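Note: flow cytometry read-out as median GFP intensity of gated cells, compounds added 30 min before Hh-conditioned or mock medium, mock-treated cells serving as unstimulated baseline.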

For the molecule `Cc1ccc(NC(=O)C2(c3ccc4c(c3)OC(F)(F)O4)CC2)nc1-c1cccc(C(=O)O)c1`, the “normalized SmoIP GFP fluorescence” value under setting [1] amounted to 80%.
As to `COc1ccc2[nH]c([S+]([O-])Cc3ncc(C)c(OC)c3C)nc2c1` (centres undefined) [Omeprazole], the “normalized SmoIP GFP fluorescence” value under setting [1] was determined as 97%.
Regarding `CC(=O)Nc1cccc(N2C(=O)N(C3CC3)C(=O)C3C(Nc4ccc(I)cc4F)N(C)C(=O)C(C)C32)c1` (centres undefined), the “normalized SmoIP GFP fluorescence” value was 140% under setting [1] and -4.08% under setting [2].
Regarding `CC(C)OC(=O)OCOP(=O)(CO[C@H](C)Cn1cnc2c(N)ncnc21)OCOC(=O)OC(C)C` [Tenofovir-Disoproxil-Fumarate], the “normalized SmoIP GFP fluorescence” value came to 91.2% under setting [1] and 2.43% under setting [2].
Turning to `O=C1c2ccc(Nc3ccc(F)cc3F)cc2CCc2ccc(OC[C@H](O)CO)cc21` [skepinone-l], the “normalized SmoIP GFP fluorescence” value under setting [1] was found to be 101% and the “normalized SmoIP GFP fluorescence” value under setting [2] was -4.13%.
As for `c1cc(-c2cnn3cc(-c4ccc(N5CCNCC5)cc4)cnc23)c2cccnc2c1`, the “normalized SmoIP GFP fluorescence” value under setting [1] was 120% and the “normalized SmoIP GFP fluorescence” value under setting [2] was 2.12%.
`CN1[C@@H]2CC[C@H]1C[C@@H](OC(=O)c1c[nH]c3ccccc13)C2` [Tropisetron-hydrochloride]: the “normalized SmoIP GFP fluorescence” value under setting [1] was 116% and the “normalized SmoIP GFP fluorescence” value under setting [2] is -14.9%.
For `CC1(C)CCC2=C(O1)c1ccccc1C(=O)C2=O` [beta-lapachone], the “normalized SmoIP GFP fluorescence” value is, setting by setting: under setting [1], 113%; under setting [2], -0.264%.
Taken in the same sequence, the figures for `CN(C)C1CCN(C(=O)c2ccc(NC(=O)Nc3ccc(-c4nc(N5CCOCC5)nc(N5CCOCC5)n4)cc3)cc2)CC1` were 53% and -21.4%.
In the case of `CC1CCN(CC[C@H]2CCCN2S(=O)(=O)c2cccc(O)c2)CC1`, the “normalized SmoIP GFP fluorescence” value by setting is: under setting [1], 108%; under setting [2], 1.21%.
In the same order, the values of `COc1cc(-c2ncn(/C=C\C(=O)OC(C)C)n2)cc(C(F)(F)F)c1` are 98.3% and -0.889%.
On to `CN(Cc1cnc2nc(N)nc(N)c2n1)c1ccc(C(=O)N[C@@H](CCC(=O)O)C(=O)O)cc1` [Abitrexate], for which the “normalized SmoIP GFP fluorescence” value runs as follows: under setting [1], 200%; under setting [2], 13.3%.
With `CNC(=O)[C@H](Cc1ccccc1)NC(=O)[C@H](CC(C)C)[C@H](CSc1cccs1)C(=O)NO`, the “normalized SmoIP GFP fluorescence” value was 94.8% under setting [1] and -2.48% under setting [2].
As to `Cc1c(Nc2ncccc2C(=O)O)cccc1C(F)(F)F` [flunixin-meglumin], the “normalized SmoIP GFP fluorescence” value is 123% under setting [1] and -12.6% under setting [2].
On to `CCCCCCCCOc1ccccc1C(=O)Nc1ccc(C(=O)OCC[N+](C)(CC)CC)cc1` [otilonium-bromide], for which the “normalized SmoIP GFP fluorescence” value under setting [1] was 109% and the “normalized SmoIP GFP fluorescence” value under setting [2] is -1.85%.
`Cc1c(C(=O)NN2CCCCC2)nn(-c2ccc(Cl)cc2Cl)c1-c1ccc(Cl)cc1`: the “normalized SmoIP GFP fluorescence” value was found to be 107% under setting [1] and 2.46% under setting [2].
In the case of `C/C=C1\[C@H]2C=C(C)C[C@]1(N)c1ccc(=O)[nH]c1C2` [(-)-Huperzine-A], the “normalized SmoIP GFP fluorescence” value by setting is: under setting [1], 139%; under setting [2], -7.42%.
For the molecule `CC(C)NC[C@@H](C(=O)N1CCN(c2ncnc3c2[C@H](C)C[C@H]3O)CC1)c1ccc(Cl)cc1`, the “normalized SmoIP GFP fluorescence” value is 103% under setting [1] and -1.12% under setting [2].
In the case of `CCS(=O)(=O)Nc1ccc2c(c1)/C(=C(/Nc1ccc(CN3CCCCC3)cc1)c1ccccc1)C(=O)N2` [Hesperadin], the “normalized SmoIP GFP fluorescence” value was found to be 94.8% under setting [1] and 12.7% under setting [2].
Regarding `O=P(O)(O)C(O)(Cn1ccnc1)P(=O)(O)O` [Zoledronic-Acid], the “normalized SmoIP GFP fluorescence” value under setting [1] was 98.3% and the “normalized SmoIP GFP fluorescence” value under setting [2] is -5.54%.
Take `CN1[C@@H]2CC[C@H]1C[C@@H](OC(c1ccccc1)c1ccccc1)C2` [benztropine-mesylate]: the “normalized SmoIP GFP fluorescence” value by setting is: under setting [1], 113%; under setting [2], -0.662%.
Turning to `c1ccc(-c2nn3c(c2-c2ccnc4cc(OCCN5CCOCC5)ccc24)CCC3)nc1`, the “normalized SmoIP GFP fluorescence” value runs as follows: under setting [1], 137%; under setting [2], 30.2%.
On to `Cc1ccc(C(=O)Cn2c3c(sc2=N)CCCC3)cc1` [pifithrin-alpha], for which the “normalized SmoIP GFP fluorescence” value under setting [1] is 98.6% and the “normalized SmoIP GFP fluorescence” value under setting [2] is -1%.
In the same order, the values of `CC(C)C[C@H](NC(=O)CNC(=O)c1cc(Cl)ccc1Cl)B1OC(=O)C(CC(=O)O)(CC(=O)O)O1` are 157% and 31%.
In the same order, the values of `COc1cc2ncnc(Nc3ccc(F)c(Cl)c3)c2cc1OCCCN1CCOCC1` [Gefitinib] are 116% and -4.53%.
For `O=C(C=Cc1ccccc1)NC(NC(=S)Nc1ccc(Cl)cc1)C(Cl)(Cl)Cl` (centres undefined), the “normalized SmoIP GFP fluorescence” value reads like this: under setting [1], 88.1%; under setting [2], -1.13%.
Taken in the same sequence, the figures for `COc1cc2c(cc1OC)[C@@H]1Cc3ccc(OC)c(OC)c3CN1CC2` [rotundine] were 160% and 12.5%.
As for `C=CCc1cccc(/C=N/NC(=O)CN2CCN(Cc3ccccc3)CC2)c1O`, the “normalized SmoIP GFP fluorescence” value was 154% under setting [1] and -5.53% under setting [2].
On to `CN(C)CCC=C1c2ccccc2CCc2ccccc21` [amitriptyline-hydrochloride], for which the “normalized SmoIP GFP fluorescence” value was 104% under setting [1] and -3.27% under setting [2].
Turning to `O=C(NC(NC(=S)Nc1ccc(F)c([N+](=O)[O-])c1)C(Cl)(Cl)Cl)C(c1ccccc1)c1ccccc1` (centres undefined), the “normalized SmoIP GFP fluorescence” value by setting is: under setting [1], 108%; under setting [2], 0.815%.
`COc1cc(OC)c(/C=C/S(=O)(=O)Cc2ccc(OC)c(NCC(=O)O)c2)c(OC)c1`: the “normalized SmoIP GFP fluorescence” value is, setting by setting: under setting [1], 79.7%; under setting [2], -1.34%.
As to `Cc1nn(-c2ccccc2)c(C)c1C=NN1CCN(Cc2ccccc2)CC1` [sant-1], the “normalized SmoIP GFP fluorescence” value under setting [1] amounted to 103% and the “normalized SmoIP GFP fluorescence” value under setting [2] is -2.59%.
Taken in the same sequence, the figures for `CC(C)(C#N)c1cc(Cn2cncn2)cc(C(C)(C)C#N)c1` [Anastrozole] were 109% and -2.96%.
